DAX1 inh-1 = blocks DAX1 repression of SF-1 activated StAR promoter; inhibition, % at 6.8 µM; HEK293T StAR-luciferase reporter, SF-1/DAX-1 repression relief; 1.1% of 370,000 active;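 active = inhibition above the mean over all tested compounds plus 3 SD, cut at about 3.6% in these data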;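 also: 0% = DAX-1 cells with DMSO and 100% = cells lacking DAX-1 with DMSO; higher inhibition means more luminescence from relief of DAX-1 repression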
DAX1 inh-2 = inhibits human nuclear receptor DAX1; P51843; HEK293 Gal4-DAX1 luciferase reporter, luminescence; inhibition, % at 6.75 µM; 0.99% of 340,000 active; AID 504766;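 active = inhibition above the mean over all tested compounds plus 3 SD, cut at about 4.2% in these data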;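 also: 0% = DAX1-transfected cells with DMSO and 100% = empty-vector control cells with DMSO; inhibition shows as a rise in luminescence from relieved DAX1 repression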
hcDAF12 agonist = activates DAF-12 receptor from parasite H. contortus; AID 652067; 1.4% of 370,000 active; HEK293 hcDAF-12 lit1-tk-luc reporter, luminescence; 0% DMSO, 100% Δ7-dafachronic acid; activation, % at 6.8 µM;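 active = activation above the mean of all tested compounds plus 3 SD, cut at about 5.5% in these data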;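 also: 100% = response to 3 µM Δ7-dafachronic acid high control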
Rev-erbA mod = modulators of human Rev-erb alpha DNA binding; activity, % at 10 µM; Rev-erbα–FITC-DNA binding, fluorescence polarization, 90 min; 0.79% of 370,000 active; AID 1259318;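 active = activity above about 14%, limit read from the data; passing the limit was not always enough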;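 also: 0% = DMSO wells with 35 nM protein and 100% = DMSO wells with 750 nM protein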
Target sequence (P20393 whole entry, looked up): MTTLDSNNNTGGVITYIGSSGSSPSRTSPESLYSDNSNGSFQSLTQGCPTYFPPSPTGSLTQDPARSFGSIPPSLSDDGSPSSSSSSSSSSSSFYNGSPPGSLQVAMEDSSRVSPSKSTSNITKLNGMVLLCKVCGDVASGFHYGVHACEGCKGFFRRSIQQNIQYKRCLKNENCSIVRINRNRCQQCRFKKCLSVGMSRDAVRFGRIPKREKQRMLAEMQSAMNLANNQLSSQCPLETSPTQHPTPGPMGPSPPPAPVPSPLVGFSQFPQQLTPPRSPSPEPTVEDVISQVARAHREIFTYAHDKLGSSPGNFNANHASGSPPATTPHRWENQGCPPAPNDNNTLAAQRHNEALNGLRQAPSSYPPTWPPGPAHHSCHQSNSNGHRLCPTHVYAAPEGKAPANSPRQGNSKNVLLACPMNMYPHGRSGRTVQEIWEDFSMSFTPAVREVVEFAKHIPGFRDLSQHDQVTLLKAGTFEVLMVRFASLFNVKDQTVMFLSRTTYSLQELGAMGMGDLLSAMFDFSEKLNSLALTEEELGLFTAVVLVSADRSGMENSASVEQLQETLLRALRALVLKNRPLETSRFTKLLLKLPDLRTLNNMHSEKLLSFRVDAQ
hgDAF12 agonist = hgDAF-12 agonism, primary luciferase screen; HEK293 GAL4-hgDAF12 UAS-luciferase reporter, agonist luminescence; normalized to butyrate control; activation, % at 6.8 µM; 1.8% of 370,000 active; AID 687014;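 active = activation above a cutoff set at the mean of all screened compounds plus 3 SD, cut at about 10% in these data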;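 also: 0% = DMSO wells and 100% = sodium butyrate wells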
ssDAF-12 act = S. stercoralis DAF-12 activation, primary screen; HEK293 ssDAF-12/GRIP1 lit1-tk-luc reporter, luminescence; % of 3 µM dafachronic acid response; AID 652126; activation, % at 6.8 µM; 1% of 370,000 active;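 active = activation above the mean over all tested compounds plus 3 SD, cut at about 0.9% in these data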;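 also: 0% = DMSO-only wells and 100% = 3 µM delta7-dafachronic acid wells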
DAX1 inh confirm = confirmation of human DAX1 (NR0B1) inhibitors; shares compounds with DAX1 inh-1; HEK293T StAR-promoter luciferase reporter, SF-1/DAX-1 repression; inhibition, % at 6.8 µM; 87% of 2,400 active;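 active = inhibition above the average of every tested compound plus 3 SD, cut at about 3.8% in these data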;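 also: 0% = DAX-1 cells with DMSO and 100% = no DAX-1 control cells with DMSO; active compounds raise luminescence by relieving repression of the StAR reporter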
SF1 mutant ctr = counter-screen for DAX1 inhibitors: nonselective inhibitors with SF-1 AF2 mutant. 78% of 2,400 active. shares compounds with DAX1 inh-1. inhibition, % at 6.8 µM. HEK293 StAR-luciferase, luminescence;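 active = inhibition above the mean of all tested compounds plus 3 SD, cut at about 3% in these data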;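 also: 0% = DAX-1 transfected cells with DMSO and 100% = cells without DAX-1 with DMSO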
LXRb hcDAF ctr = activates human LXR-beta, counter-screen for hcDAF-12 agonists. shares compounds with hcDAF12 agonist. HEK293 Gal4-LXR tk-luc reporter, luminescence, 24 h; normalized: DMSO 0%, positive control 100%. activation, % at 6.8 µM. 3,400 tested, under 10 active;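 active = mean percent activation of the reporter above a cutoff set as the average over tested compounds plus their standard deviation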
hcDAF12 conf = confirmation of H. contortus DAF-12 agonists | shares compounds with hcDAF12 agonist | HEK293 hcDAF-12 lit1-tk-luc reporter, luminescence; % of Δ7-dafachronic acid response | 61% of 3,400 active | activation, % at 6.8 µM;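 active = mean activation across triplicate tests above the threshold derived from the earlier primary screen, cut at about 5.5% in these data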;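 also: 0% = DMSO only wells and 100% = 3 µM Δ7-dafachronic acid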
hgDAF12 ag = hgDAF-12 agonism, confirmation assay; shares compounds with hgDAF12 agonist; HEK293 GAL4-hgDAF12 luciferase reporter, agonist mode; percent of butyrate response; activation, % at 6.8 µM; 80% of 3,300 active;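 active = mean activation over triplicate wells above the hit cutoff derived from the earlier primary screen, cut at about 11% in these data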;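 also: 0% = DMSO low control and 100% = 2 mM sodium butyrate high control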
LXR ag 2 = counter-screen for DAF-12 agonists: agonists of human LXR-beta | shares compounds with hgDAF12 agonist | HEK293 Gal4-LXR luciferase reporter, 24 h | activation, % at 6.8 µM | 3,300 tested, under 10 active;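 active = mean activation of the triplicate above a set limit carried over from the primary screen, none filed active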
* = called active by the depositor; . = not tested or not shown. Only some compounds are listed: those with a hit (about 4.8% of all), similar ones and a draw of the others.

SMILES | DAX1 inh-1 | DAX1 inh-2 | hcDAF12 agonist | Rev-erbA mod | hgDAF12 agonist | ssDAF-12 act | DAX1 inh confirm | SF1 mutant ctr | LXRb hcDAF ctr | hcDAF12 conf | hgDAF12 ag | LXR ag 2
Cc1c(C(=O)NC2CCOC2)oc2c(F)cccc12 (stereo not given) | 5.7* | 3 | 5 | -2 | 14* | 0 | 6.4* | 3.3* | . | . | 13* | 0
CC(C)C[C@H]1COc2cc(Br)ccc2S(=O)(=O)N1Cc1cn(Cc2ccc(C(F)(F)F)cc2)nn1 | 0 | . | -1 | -1 | -1 | -1 | . | . | . | . | . | .
CC1=C(C(N)=O)C(c2cccs2)n2ncnc2N1 (stereo not given) | 0 | 4 | -1 | -6 | 1 | -1 | . | . | . | . | . | .
Cc1ccc(/C=C2/CCc3c([nH]c4ccccc34)C2=O)cc1 | 5.3* | 3 | 10* | -2 | 18* | 1 | 24* | 9.1* | 2 | 5.8* | 22* | 1
CC(=Nc1ccc(Cl)cc1N)c1c(O)cc(C)oc1=O | 9.8* | . | 10* | -6 | 24* | 1.6* | 3 | 1 | 0 | 5.6* | 16* | 0
O=C(Nc1ccccc1)OCCc1ccccn1 | 9.3* | 5.8* | 4 | 2 | 14* | -1 | 7.4* | 4.2* | . | . | 11* | 1
Cc1cc(N(C)C)ccc1N=Nc1ccc2ncccc2c1 | 5.2* | 5.5* | 13* | 17 | 15* | 1.7* | 18* | 7.6* | 1 | 13* | 18* | 1
Cc1cc(=O)[nH]c2ccc(S(=O)(=O)Nc3ccc(O)cc3)cc12 | 0 | 0 | 0 | -5 | 0 | -1 | . | . | . | . | . | .
COc1ccccc1CCn1cnc(-c2cccc(Br)c2)c1CC(C)C | -2 | . | -2 | 5 | -3 | -1 | . | . | . | . | . | .
O=C(NN=C1CCCCCC1)c1cccs1 | 13* | 3 | 8.0* | -3 | 25* | 1 | 1 | 1 | 0 | 2 | 6 | 0
Cc1cc(N)n2nc(-c3ccccc3)cc2n1 | 5.8* | -1 | 12* | -3 | 20* | 1.7* | 16* | 8.2* | 1 | 6.9* | 19* | 1
CCOc1cc(C(=O)Nc2nnc(C)s2)cc(OCC)c1OCC | 0 | 1 | 0 | 0 | 2 | -1 | . | . | . | . | . | .
O=C(Nc1nnc([C@@H]2C[C@H](O)[C@@H](CO)O2)s1)Nc1ccccc1F | 7.3* | . | 5 | 0 | 15* | 0 | 7.2* | 3.4* | . | . | 11* | 0
O=C(Nc1ccc(N2CCOCC2)cc1N1CCOCC1)c1cccs1 | -1 | 1 | 0 | 2 | -1 | -1 | . | . | . | . | . | .
CCOCc1nnc(NC(=O)c2cc(OC)c(OC)c(OC)c2)s1 | 0 | 0 | -1 | 2 | 5 | -2 | . | . | . | . | . | .
CSc1ccc(/C=N/Nc2ccc(Cl)c(C(=O)O)c2)cc1 | 6.7* | 1 | 5 | -9 | 14* | 0 | 17* | 5.9* | . | . | 29* | 1
CCN(CC)C(=O)CC[C@H]1CC[C@]2(CCCN(Cc3nccn3C)C2)O1 | 1 | . | 0 | 1 | 0 | -1 | . | . | . | . | . | .

Bioassay records deposited in PubChem by several laboratories.
